{"source": "PubChem BioAssay AID624415", "about": "(National Center for Advancing Translational Sciences (NCATS), 2012)", "note": "Out of some 390,000 compounds screened, about 60 (0.02%) were called active. The sample holds actives, similar compounds and a random draw of the others, so the mix is not that of the screen. Cut-off read from the data, not from the text of the source: active = activity change below about -50%; inconclusive = between about -30% and that limit; inactive = weaker than that. % is set by controls: 0 for no effect and ±100 for the full control effect."}
{"biological_target": "Mucolipin-1 (Homo sapiens) (UniProt Q9GZU1)", "sequence (Q9GZU1 whole entry, looked up)": "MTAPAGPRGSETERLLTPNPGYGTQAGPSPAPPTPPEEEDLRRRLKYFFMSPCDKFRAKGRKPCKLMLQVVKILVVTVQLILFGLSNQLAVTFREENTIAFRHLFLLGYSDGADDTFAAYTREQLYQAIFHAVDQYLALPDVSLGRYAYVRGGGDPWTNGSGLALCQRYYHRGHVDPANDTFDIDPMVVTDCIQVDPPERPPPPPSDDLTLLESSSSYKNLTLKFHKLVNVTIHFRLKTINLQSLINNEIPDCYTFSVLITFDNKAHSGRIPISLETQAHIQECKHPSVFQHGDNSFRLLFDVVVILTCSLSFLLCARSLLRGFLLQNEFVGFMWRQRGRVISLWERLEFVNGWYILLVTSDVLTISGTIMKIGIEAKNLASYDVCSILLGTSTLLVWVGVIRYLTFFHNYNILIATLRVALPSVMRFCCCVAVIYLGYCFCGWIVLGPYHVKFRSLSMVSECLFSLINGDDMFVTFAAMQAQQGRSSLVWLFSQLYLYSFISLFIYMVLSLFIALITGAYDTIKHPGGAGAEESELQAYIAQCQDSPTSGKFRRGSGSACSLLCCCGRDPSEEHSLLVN", "assay": "qHTS for Inhibitors of the Human Mucolipin Transient Receptor Potential 1 (TRPML1);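 note: stimulus is agonist 54-4 at its EC80 concentration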", "details": "TRPML1-inducible cells, Ca2+ dye fluorescence, FDSS; active compounds read low; inhibition of EC80 agonist-evoked calcium signal", "excerpt": "Mutations of human Mucolipin transient receptor potential 1 (TRPML1) cause type IV mucolipidosis (ML4), a devastating neurodegenerative disease in young children. […] Currently, there is no treatment for ML4. […] Under physiological conditions, TRPMLs regulate membrane trafficking by transducing information about PI(3,5)P2 levels into changes in juxtaorganellar Ca2+, thereby triggering membrane fusion/fission events in the late endocytic pathways (endolysosomal trafficking). In addition, TRPML1 mediates release of Fe2+ from late endosomes and lysosomes, which is essential for cellular iron metabolism. Thus, impaired ion (Ca2+ and Fe2+) homeostasis underlies lysosomal dysfunction and ML4 phenotypes. In ML4 cells, the problem is twofold. First, defective Ca2+-dependent membrane trafficking due to TRPML1-deficiency causes accumulation of lipids and other bio-materials in the lysosome. The second strike comes from the lysosomal iron overload (due to impairment of TRPML1's Fe2+ conductivity), which converts the accumulated materials into the nondegradable (resistant to lysosomal degradation) lipofuscin (also called aging pigment) in the lysosome. Lipofuscin accumulation dramatically compromises the functions of lysosomes.\nNiemann-Pick type C (NPC) disease is another lysosome storage disease (LSD) with severe neurodegeneration during the childhood. Currently, there is no cure for NPC. […] Thus, TRPML1 is likely to be an essential regulator of lysosome ion homeostasis. We specifically hypothesize that stimulating TRPML1's Fe2+/Ca2+ channel activity in the lysosome using synthetic agonists can alleviate neurodegeneration associated with ML4 or NPC.\nTo this end, a high throughput screen was developed in a miniaturized format to screen against the Molecular Libraries Small Molecule Repository (MLSMR) to find small molecules that act either as inhibitors or agonist against the TRPML1 channel.\nNIH Chemical Genomics Center [NCGC]\nNIH Molecular Libraries Probe Centers Network [MLPCN]\nAssay Submitter (PI): Haoxing Xu, University of Michigan Ann Arbor\nTRPML1-DL cells are dissociated from flasks, counted and, brought up to a density of 500,000 cells per mL of media containing a 1X Tet inducer. Using a Multidrop Combi, 3 uL of this cell solution is dispensed to each well of a 1536 TC treated, black, clear bottom hi base plate for a final cell density of 1,500 cells per well. The assay plates are incubated overnight (approximately 16 hours) at 37 degrees C and 5% CO2. Using a Multidrop Combi, 2 uL of ABD Ca8 no wash dye plus quencher is added to each well. The assay plates incubate at room temperature in the dark for 45-90 minutes. The assay plate is read on the FDSS using the following protocol: 10 second baseline read, 23 nL of compounds and controls are added using 1536 pintool, agonist read for 110 seconds, 1 uL EC80 addition (4 uM final 54-4 diluted in media), antagonist read for 110 seconds."}
{"smiles": "COc1cc(OC)c2c(C)cc(=O)oc2c1C(CCN1CCCCC1)c1ccc(N(C)C)cc1", "note": "(configuration not stated)", "activity change, negative = inhibition": "-6.66% (inactive)"}
{"smiles": "COC(=O)c1cccc(NS(C)(=O)=O)c1", "activity change, negative = inhibition": "-60.5% (active)"}
{"smiles": "COc1ccc(S(=O)(=O)c2c(Nc3cccc(Cl)c3)sc(C(=O)c3ccccc3)c2N)cc1", "activity change, negative = inhibition": "17% (inactive)"}
{"smiles": "CCCSc1ncc(Cl)c(C(=O)Nc2sc3c(c2C(=O)NCCOC)CCCC3)n1", "activity change, negative = inhibition": "20.3% (inactive)"}
{"smiles": "CCC(=O)N1CCc2cc(Br)cc(S(=O)(=O)Nc3ccc(C)cc3C)c21", "activity change, negative = inhibition": "11.5% (inactive)"}
{"smiles": "COc1ccc(C(CCN2CCOCC2)c2c(OC)cc(OC)c3c2OC(=O)CC3c2ccc(OC)cc2)cc1", "note": "(configuration not stated)", "activity change, negative = inhibition": "-3.63% (inactive)"}
{"smiles": "O=C(Nc1ccc2c(c1)OCO2)c1cc(-c2cccc(Cl)c2)on1", "activity change, negative = inhibition": "1.26% (inactive)"}
{"smiles": "CC(=O)N1CCCc2cc(S(=O)(=O)Nc3ccc(Cl)cc3F)ccc21", "activity change, negative = inhibition": "0.189% (inactive)"}
{"smiles": "COc1ccccc1-c1cc(C(F)(F)F)nc(S(=O)(=O)CCCC(=O)Nc2cc(C)ccc2O)n1", "activity change, negative = inhibition": "-10.5% (inactive)"}
{"smiles": "Cn1nnc2c(N3CCN(c4ccccc4)CC3)ncnc21", "activity change, negative = inhibition": "-12.6% (inactive)"}
{"smiles": "COc1ccc(NC(=O)CSc2nc3ncccc3[nH]2)c(OC)c1", "activity change, negative = inhibition": "-10.8% (inactive)"}
{"smiles": "Cc1ccc(CNC(=O)C2(C(F)(F)F)C/C(=C\\CCO)CCCO2)o1", "note": "(configuration not stated)", "activity change, negative = inhibition": "-4.32% (inactive)"}
{"smiles": "CC1=C(C(=O)OCc2ccc(C)cc2)C(c2ccccc2Cl)CC(=O)N1", "note": "(configuration not stated)", "activity change, negative = inhibition": "31.3% (inactive)"}
{"smiles": "CCN(CC)CCNC(=O)CN1N=C(c2ccc(OC)cc2)CCC1=O", "activity change, negative = inhibition": "-7.95% (inactive)"}
{"smiles": "Cc1ccc(C)c(Cn2c(CCCNC(=O)C3CCCCC3)nc3ccccc32)c1", "activity change, negative = inhibition": "22.7% (inactive)"}
{"smiles": "CCOC(=O)c1ccc(NC(=O)C2CC(=O)N(c3ccc(C(C)C)cc3)C2)cc1", "note": "(configuration not stated)", "activity change, negative = inhibition": "-2.44% (inactive)"}
{"smiles": "C#CC(C)(CC)NC(=O)Cn1nnc(-c2ccc(OCc3c(F)cccc3Cl)cc2)n1", "note": "(configuration not stated)", "activity change, negative = inhibition": "-6.13% (inactive)"}
{"smiles": "O=C(Nc1nc2c(s1)CCCC2)c1ccccc1F", "activity change, negative = inhibition": "7.29% (inactive)"}
{"smiles": "CCOC(=O)C1CCN(C(c2ccc(F)cc2)c2sc3nc(-c4ccco4)nn3c2O)CC1", "note": "(configuration not stated)", "activity change, negative = inhibition": "-5.17% (inactive)"}
{"smiles": "COc1ccc(S(=O)(=O)n2nc(C)c(S(=O)(=O)N3CCCCCC3)c2C)cc1", "activity change, negative = inhibition": "-9.9% (inactive)"}
{"smiles": "Cc1ccc(N2CC(c3nnc(Cc4ccccc4Cl)o3)CC2=O)cc1", "note": "(configuration not stated)", "activity change, negative = inhibition": "-9.51% (inactive)"}
{"smiles": "COc1cccc(CNC(=O)c2cc(=O)[nH]c3ccc(S(=O)(=O)N4CCCCC4)cc23)c1", "activity change, negative = inhibition": "-1.14% (inactive)"}
{"smiles": "Cc1ccc(SCC(=O)Nc2ccc3oc(-c4ccccc4C)nc3c2)cc1", "activity change, negative = inhibition": "7.73% (inactive)"}
{"smiles": "Cc1cccc(NC(=O)CN(c2ccc(C(C)C)cc2)S(=O)(=O)c2c(C)nn(C)c2C)c1C", "activity change, negative = inhibition": "3.79% (inactive)"}
{"smiles": "Cn1c(C(=O)N2CCC(C(=O)N3CCN(c4ccccc4)CC3)CC2)cc2sccc21", "activity change, negative = inhibition": "-0.29% (inactive)"}
{"smiles": "COc1cc(OC)cc(C(=O)Nc2c(C(=O)Nc3ccc(F)cc3)oc3ccccc23)c1", "activity change, negative = inhibition": "-0.263% (inactive)"}
{"smiles": "COc1ccc(Br)cc1C1C2C=CCC(C)C2C(=O)N1Cc1ccccc1", "note": "(configuration not stated)", "activity change, negative = inhibition": "20.3% (inactive)"}
{"smiles": "COc1ccc(Br)cc1C1CC(=O)Nc2c1c(C)nn2-c1nc(C)cc(C)n1", "note": "(configuration not stated)", "activity change, negative = inhibition": "-2.53% (inactive)"}
{"smiles": "O=C(CCS(=O)(=O)c1cc(Br)cc2c1N(C(=O)C1CC1)CC2)Nc1ccc(Br)cc1F", "activity change, negative = inhibition": "-10.7% (inactive)"}
{"smiles": "Cc1cccc(N2CCN(C(=O)c3cnc(N4CCCC4)nc3C)CC2)c1C", "activity change, negative = inhibition": "12.6% (inactive)"}
{"smiles": "COC(=O)c1scc(-c2ccc(C)cc2)c1S(=O)(=O)Nc1cc(Cl)c(OC)cc1OC", "activity change, negative = inhibition": "37.6% (inactive)"}
{"smiles": "Cc1ccc(Cl)cc1NC(=O)CSc1nccn1C", "activity change, negative = inhibition": "0.294% (inactive)"}
{"smiles": "Cc1ccc(Cl)cc1NC(=O)CSc1nc2ccccc2nc1Cc1ccccc1", "activity change, negative = inhibition": "5.62% (inactive)"}
{"smiles": "CCOC(=O)c1cccc(NS(=O)(=O)c2cn(C)c(C)n2)c1", "activity change, negative = inhibition": "9.58% (inactive)"}
{"smiles": "Oc1ccc(Cl)cc1C1C=C(c2ccc3c(c2)OCO3)NC(c2c(F)cccc2Cl)N1", "note": "(configuration not stated)", "activity change, negative = inhibition": "-4.64% (inactive)"}
{"smiles": "COc1cc(Br)cc2cc(S(=O)(=O)c3ccccc3)c(=O)oc12", "activity change, negative = inhibition": "0.895% (inactive)"}
{"smiles": "Cn1cc(S(=O)(=O)N2CCCCCC2)cc1C(=O)N1CCN(c2ccc(F)cc2)CC1", "activity change, negative = inhibition": "-18.5% (inactive)"}
{"smiles": "Cc1cccc(Cn2c(=O)n(CCC(=O)NCCc3ccc(Cl)cc3)c(=O)c3sccc32)c1", "activity change, negative = inhibition": "-20.1% (inactive)"}
{"smiles": "CC(=O)N1CCCc2cc(S(=O)(=O)N3CCC(C(=O)NCc4ccc(C)cc4)CC3)ccc21", "activity change, negative = inhibition": "23% (inactive)"}
{"smiles": "C=C1CCN(Cc2ccc(OC)cc2)S(=O)(=O)c2ccccc21", "activity change, negative = inhibition": "57% (inactive)"}
{"smiles": "CCOc1ccc(CCNC(=O)c2cc3c(=O)n(C)c4ccccc4c3n2C)cc1", "activity change, negative = inhibition": "-10.6% (inactive)"}
{"smiles": "CCc1ccc(S(=O)(=O)c2nnn3c2nc(NCc2ccccc2OC)c2cc(Cl)ccc23)cc1", "activity change, negative = inhibition": "11.3% (inactive)"}
{"smiles": "CC(=O)Nc1ccc(NC(=O)C2CCCN(S(=O)(=O)c3ccc4c(c3)CCCC(=O)N4)C2)cc1", "note": "(configuration not stated)", "activity change, negative = inhibition": "-7.84% (inactive)"}
{"smiles": "Cc1ccc(Cn2cnc3c(cnn3C(C)(C)C)c2=O)c(F)c1", "activity change, negative = inhibition": "38.8% (inactive)"}
{"smiles": "COc1cccc(C(=O)NC2=NC(c3ccc(N(C)C)cc3)CC(=O)N2)c1", "note": "(configuration not stated)", "activity change, negative = inhibition": "4.87% (inactive)"}
{"smiles": "O=C1CN(Cc2ccccc2)S(=O)(=O)c2ccccc21", "activity change, negative = inhibition": "2.64% (inactive)"}
{"smiles": "CCN(CC)CCNC(=O)c1cc2c(=O)oc3ccc(C)cc3c2s1", "activity change, negative = inhibition": "-8.55% (inactive)"}
